PubChem BioAssay (EPA / NIEHS)
Records with an inconclusive call do not appear. Calls of active or inactive are those of the source. How the source made its calls: active means hit-call score of the fitted dose curve at least 0.9, where 1 is the maximum; inconclusive means response in the unintended direction; inactive means score below 0.9.

What was measured:
[1] = tested on: bovine Angiotensin II Receptor Type 2 (AT2), gene 407157; assay: NVS_GPCR_bAT2: NovaScreen (NVS) G Protein-Coupled Receptor Assay for bovine Angiotensin II Receptor Type 2 (AT2) (AID 2283240)
Procedure: NVS_GPCR_bAT2 is a biochemical, single-readout assay that uses extracted gene-proteins from Bovine cerebellar membranes in a tissue-based cell-free assay. Measurements were taken 1 hour after chemical dosing in a 96-well plate.NVS_GPCR_bAT2 is one of one assay component(s) measured or calculated from the NVS_GPCR_bAT2 assay. It is designed to make measurements of radioligand binding, a form of binding reporter, as detected with scintillation counting signals by Filter-based radiodetection technology.Data from the assay component NVS_GPCR_bAT2 was analyzed into 1 assay endpoint. This assay endpoint, NVS_GPCR_bAT2, was analyzed in the positive analysis fitting direction relative to DMSO as the negative control and baseline of activity. Using a type of binding reporter, loss-of-signal activity can be used to understand changes in the binding as they relate to the gene AGTR2. Furthermore, this assay endpoint can be referred to as a primary readout, because the performed assay has only produced 1 assay endpoint. To generalize the intended target to other relatable targets, this assay endpoint is annotated to the gpcr intended target family, where the subfamily is rhodopsin-like receptor. […]

[2] = molecular target: rat Monoamine Oxidase, MAO-B, Peripheral (MAOBP), Maob (gene 25750) (UniProt P19643); assay: NVS_ENZ_rMAOBP: NovaScreen (NVS) Enzymatic Assay for rat Monoamine Oxidase, MAO-B, Peripheral (MAOBP) (AID 2283242)
[3] = molecular target: Adenosine receptor A1 (Bos taurus) (UniProt P28190); assay: NVS_GPCR_bAdoR_NonSelective: NovaScreen (NVS) G Protein-Coupled Receptor Assay for bovine Adenosine Receptor (AdoR), Non-selective Binding (AID 2283244)
How it was run: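 Cell-free binding with membranes from bovine striatum: radioligand displaced by test chemical, read after 1 h by filtration and scintillation. Single-point 25 uM duplicate primary, 50 uM top concentration in follow-up curves, DMSO baseline.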

[4] = molecular target: human Serotonin, 5-Hydroxytryptamine Receptor 6 (5HT6), HTR6 (gene 3362) (UniProt P50406); assay: NVS_GPCR_h5HT6: NovaScreen (NVS) G Protein-Coupled Receptor Assay for human Serotonin, 5-Hydroxytryptamine Receptor 6 (5HT6) (AID 2283253)
How it was run: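 Filter scintillation counting of radioligand displacement from HEK293-expressed 5HT6, 1 hour post-dose, with loss of signal relative to DMSO. Single 25 uM duplicates first, with concentration series for confirmation.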

[5] = molecular target: guinea pig Leukotriene D4 Receptor (LTD4), CYSLTR1 (gene 100135514) (UniProt Q2NNR5); assay: NVS_GPCR_gLTD4: NovaScreen (NVS) G Protein-Coupled Receptor Assay for guinea pig Leukotriene D4 Receptor (LTD4) (AID 2283248)
How it was run: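 Guinea pig lung membrane preparation; bound radioligand measured by filter scintillation after 1 h, loss of signal versus DMSO marking displacement. Compounds tested at 25 uM in duplicate, hits retested to max 50 uM.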

[6] = molecular target: human Serotonin, 5-Hydroxytryptamine Receptor 5A (5HT5A), HTR5A (gene 3361) (UniProt P47898); assay: NVS_GPCR_h5HT5A: NovaScreen (NVS) G Protein-Coupled Receptor Assay for human Serotonin, 5-Hydroxytryptamine Receptor 5A (5HT5A) (AID 2283251)
How it was run: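 Membranes from HEK293 cells, radioligand binding read by filtration and scintillation after 1 h. Single-concentration duplicate testing at 25 uM, then concentration-response for actives; positive-direction fitting relative to DMSO.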

Adenosine receptor A1 (Bos taurus), sequence (P28190 whole entry, looked up): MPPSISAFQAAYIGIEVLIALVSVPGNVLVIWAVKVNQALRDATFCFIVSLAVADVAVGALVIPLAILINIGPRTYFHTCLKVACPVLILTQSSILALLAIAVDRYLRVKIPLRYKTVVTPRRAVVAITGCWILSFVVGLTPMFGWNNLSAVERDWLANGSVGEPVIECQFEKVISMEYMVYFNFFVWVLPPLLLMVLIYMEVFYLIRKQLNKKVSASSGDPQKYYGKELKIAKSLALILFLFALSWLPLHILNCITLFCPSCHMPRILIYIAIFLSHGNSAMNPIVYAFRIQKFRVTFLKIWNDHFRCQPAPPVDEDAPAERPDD
rat Monoamine Oxidase, MAO-B, Peripheral (MAOBP), Maob (gene 25750), sequence (P19643 whole entry, looked up): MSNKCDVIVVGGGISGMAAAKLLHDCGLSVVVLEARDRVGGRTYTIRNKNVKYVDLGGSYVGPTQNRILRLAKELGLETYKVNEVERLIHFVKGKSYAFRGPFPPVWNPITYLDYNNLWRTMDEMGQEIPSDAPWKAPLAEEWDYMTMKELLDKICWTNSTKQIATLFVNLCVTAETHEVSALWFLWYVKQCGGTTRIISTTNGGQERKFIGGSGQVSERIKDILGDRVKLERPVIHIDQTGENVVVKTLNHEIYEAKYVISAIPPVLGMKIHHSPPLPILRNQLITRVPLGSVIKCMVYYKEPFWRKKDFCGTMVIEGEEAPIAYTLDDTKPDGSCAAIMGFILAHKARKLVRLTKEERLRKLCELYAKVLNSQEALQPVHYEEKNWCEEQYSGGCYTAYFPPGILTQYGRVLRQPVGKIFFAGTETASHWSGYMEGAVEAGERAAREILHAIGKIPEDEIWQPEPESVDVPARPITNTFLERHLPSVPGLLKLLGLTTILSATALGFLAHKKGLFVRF
guinea pig Leukotriene D4 Receptor (LTD4), CYSLTR1 (gene 100135514), sequence (Q2NNR5 whole entry, looked up): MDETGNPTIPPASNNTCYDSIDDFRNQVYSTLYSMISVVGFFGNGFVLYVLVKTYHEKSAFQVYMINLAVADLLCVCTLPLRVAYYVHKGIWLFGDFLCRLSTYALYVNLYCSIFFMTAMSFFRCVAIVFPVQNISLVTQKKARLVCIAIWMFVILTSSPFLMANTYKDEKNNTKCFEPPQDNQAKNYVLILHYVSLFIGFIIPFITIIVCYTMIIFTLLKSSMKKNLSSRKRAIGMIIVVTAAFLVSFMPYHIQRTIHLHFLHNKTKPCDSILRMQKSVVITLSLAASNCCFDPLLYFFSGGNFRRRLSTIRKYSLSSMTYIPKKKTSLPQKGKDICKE
human Serotonin, 5-Hydroxytryptamine Receptor 6 (5HT6), HTR6 (gene 3362), sequence (P50406 whole entry, looked up): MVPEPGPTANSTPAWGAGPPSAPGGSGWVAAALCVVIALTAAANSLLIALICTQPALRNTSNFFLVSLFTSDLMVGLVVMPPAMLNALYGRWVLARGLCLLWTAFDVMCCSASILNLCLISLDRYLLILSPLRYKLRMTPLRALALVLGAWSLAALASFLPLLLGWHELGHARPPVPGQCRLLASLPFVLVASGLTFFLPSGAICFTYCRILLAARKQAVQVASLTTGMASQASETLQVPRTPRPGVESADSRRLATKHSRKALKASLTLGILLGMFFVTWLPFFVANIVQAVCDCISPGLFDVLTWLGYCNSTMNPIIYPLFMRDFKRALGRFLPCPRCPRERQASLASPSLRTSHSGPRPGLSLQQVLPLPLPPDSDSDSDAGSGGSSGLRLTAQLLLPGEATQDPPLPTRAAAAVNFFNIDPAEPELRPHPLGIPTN
human Serotonin, 5-Hydroxytryptamine Receptor 5A (5HT5A), HTR5A (gene 3361), sequence (P47898 whole entry, looked up): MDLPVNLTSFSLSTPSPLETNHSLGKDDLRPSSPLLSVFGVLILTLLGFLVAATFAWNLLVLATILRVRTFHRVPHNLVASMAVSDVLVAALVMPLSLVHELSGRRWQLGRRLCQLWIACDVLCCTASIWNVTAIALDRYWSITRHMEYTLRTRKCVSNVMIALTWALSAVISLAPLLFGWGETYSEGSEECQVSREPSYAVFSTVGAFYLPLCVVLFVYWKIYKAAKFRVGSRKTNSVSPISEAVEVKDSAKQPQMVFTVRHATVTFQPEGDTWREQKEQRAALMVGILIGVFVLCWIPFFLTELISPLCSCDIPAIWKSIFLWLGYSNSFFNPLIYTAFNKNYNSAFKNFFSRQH

Q: How did the outcome [1] turn out when `Cc1ccc(N)cc1N` was run?
A: inactive

Q: With `CCOC(=O)c1ccccc1C(=O)OCC` as the compound, how does the outcome [2] read?
A: inactive

Q: `CCN(CC)c1ccccc1` was tested. Which outcome [2] did it give?
A: inactive

Q: Which outcome [3] does the source give for `CCCN(CCC)c1c([N+](=O)[O-])cc(C(C)C)cc1[N+](=O)[O-]` here?
A: inactive

Q: Which outcome [3] does the source give for `CSC(C)(C)C=NO` here?
A: inactive

Q: And the outcome [4]?
A: inactive

Q: How did the outcome [5] turn out when `c1nc[nH]n1` was run?
A: inactive

Q: How did the outcome [5] turn out when `ClC(Cl)c1ccccc1` was run?
A: inactive

Q: Which outcome [6] does the source give for `CCCCN(CCCC)SN(C)C(=O)Oc1cccc2c1OC(C)(C)C2` here?
A: inactive

Q: Which outcome [4] does the source give for `CCC(C)(C)c1ccc(O)cc1` here?
A: inactive
